Assay outcomes: PubChem, National Center for Advancing Translational Sciences (NCATS)
An excerpt weighted towards active compounds, which were near 12% of everything screened.
HP1b binding inh = blocks HP1-beta chromodomain binding to methylated histone tails; AlphaScreen HP1-beta / biotin-H3K9me3 peptide binding; AID 540317; Potency, µM (doses to about 114 µM), actives largely listed as inhibitors; P83916; hit rate 0.56% among 390,000; also: nearly all actives have a fitted effect of over 70% in size
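Compound inhibition of the preformed complex between 50 nM HP1-beta and 50 nM biotinylated H3K9me3 peptide was read by AlphaScreen. Buffer was PBS pH 7.4 with 0.01% Tween-20. Incubations ran 30 min at room temperature, with 10 ug/mL donor/acceptor beads.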
G9a inh = blocks human histone lysine methyltransferase G9a; hit rate 8.8% among 350,000; Potency, µM (doses to about 102 µM), hits mostly inhibitors; G9a H3K9 monomethylation, AlphaScreen, 2 h; AID 504332; also: nearly all actives have a fitted effect of over 75% in size
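G9a (20 nM) preincubated 15 min RT with compounds, then 500 nM biotinylated H3K9 peptide and 20 uM SAM added; 2 h RT reaction. Monomethyl-H3K9 product detected by AlphaScreen with anti-H3K9me1 antibody, streptavidin donor and anti-rabbit IgG acceptor beads.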
JMJD2A Tudor inh = JMJD2A Tudor domain (human) inhibition | hit rate 4.4% among 390,000 | AID 504339 | AlphaScreen JMJD2A-Tudor / H3K4me3 peptide binding | Potency, µM (titrated, usually from 114 µM), actives largely listed as inhibitors; also: nearly all actives have a fitted effect of over 50% in size
Sfp PPTase inh = inhibitors of Bacillus subtilis Sfp phosphopantetheinyl transferase | Biochemical Sfp PPTase activity, qHTS | Potency, µM, hits mostly inhibitors | hit rate 3.5% among 310,000 | AID 1490;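 also: the enzyme is Sfp with the accession as filed and its product quenches rhodamine fluorescence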
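Sfp 15 nM + cpd, 15 min RT; start w/ rhodamine-CoA 5 uM, BHQ-2-YbbR 12.5 uM (final); 50 mM Hepes pH 7.6, 10 mM MgCl2, 0.01% NP-40, 0.01% BSA; read 525/598 nm at 0 and 30 min.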
BAZ2B inh = blocks human BAZ2B | Q9UIF8 | AlphaScreen BAZ2B-H3K14Ac peptide displacement | Potency, µM (titrated, usually from 114 µM), actives largely listed as inhibitors | hit rate 4.4% among 360,000 | AID 504333; also: nearly all actives have a fitted effect of over 60% in size
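BAZ2B (50 nM) with biotin-H3(5-23)K14Ac peptide (50 nM) in PBS pH 7.4, 0.01% Tween-20, preformed 30 min, then compound 30 min at room temperature; top concentration 110uM. AlphaScreen streptavidin donor/nickel chelate acceptor beads (10 ug/mL final), 20 min dark, signal read.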
Large screens that a line does not name were inactive. Calls follow the shape of the dose curve; as a rule, active = well fitted curve in the direction sought with a large enough effect; inconclusive = small, poorly fitted or top-dose-only effect, or another doubt; inactive = no such curve, though single readings can be large; an effect the other way counts as inactive or inconclusive.

O=C(O)CCc1ccc(-c2cccs2)n1Cc1ccco1	G9a inh inconclusive, JMJD2A Tudor inh inconclusive, Sfp PPTase inh 25µM, BAZ2B inh 50µM
O=C(c1ccccc1)C1CCc2occc2C1=O (stereo not drawn)	none
CO/N=C(/C(=O)N[C@@H]1C(=O)N2C(C(=O)O)=C(CSc3nnnn3C)CS[C@H]12)c1csc(N)n1	none (no result: HP1b binding inh, JMJD2A Tudor inh, BAZ2B inh)
COc1ccc2c(c1)c(C(=O)CN1CCc3ccccc3C1)c(C)n2C	G9a inh 44.7µM, JMJD2A Tudor inh inconclusive
CC(=O)c1cccc(NC(=O)CN2C(=O)COc3ccc(Cl)cc32)c1	none
CC(=O)/C(=N\Nc1ccccc1)Sc1nncn1C	G9a inh 4µM, JMJD2A Tudor inh 20µM, Sfp PPTase inh 20µM, BAZ2B inh inconclusive
Cc1ccccc1S(=O)(=O)Cc1ccc(C(=O)NCc2ccco2)o1	JMJD2A Tudor inh 15.8µM
O=C(Nc1ccc(N2CCOCC2)cc1)Nc1ccc(Cl)c(Cl)c1	G9a inh 7.1µM
COCCNC(=S)N/N=C(\C)c1ccc2cc(OC)ccc2c1	BAZ2B inh inconclusive
CCOC(=O)C(C(=O)OCC)C(C)C#CCN1CCCCC1 (stereo not drawn)	none
C#CCOCCOCCOCCNc1nc(N2CCN(C(=O)[C@H]([C@@H](C)CC)n3cc([C@@H](N)CO)nn3)CC2)nc(N2CCN(C(=O)[C@H](CCCCN)n3cc([C@@H](N)C(C)CC)nn3)CC2)n1 (stereo partly drawn)	JMJD2A Tudor inh 50µM, BAZ2B inh 50µM
CCOc1ccc(N2CC(C(=O)Nc3cccc(S(=O)(=O)N4CCCCC4)c3)CC2=O)cc1 (stereo not drawn)	none
CC(C)(C)Cc1nnc(NC(=O)Cc2ccc([N+](=O)[O-])cc2)s1	HP1b binding inh inconclusive, G9a inh 10µM, JMJD2A Tudor inh inconclusive, Sfp PPTase inh 39.8µM
CNc1cc2c(Nc3cccc(Br)c3)ncnc2cn1	none (no result: HP1b binding inh, G9a inh, JMJD2A Tudor inh, BAZ2B inh)
NS(=O)(=O)c1ccc(NC(=O)CSc2nc3c(cnn3-c3ccccn3)c(=O)[nH]2)cc1	G9a inh 40µM, JMJD2A Tudor inh inconclusive (no result: Sfp PPTase inh)
CC(OC(=O)Cn1ccccc1=O)C(=O)Nc1cc(Cl)cc(Cl)c1 (stereo not drawn)	none (no result: G9a inh, Sfp PPTase inh, BAZ2B inh)
CCCC(=O)N(CC(=O)Nc1sc(C)c(C)c1C(N)=O)Cc1ccccc1	none
CCOc1ccccc1CN1CCNC(=O)C1CC(=O)NC1CCCCCC1 (stereo not drawn)	G9a inh inconclusive, JMJD2A Tudor inh inconclusive
CCOC(=O)c1c(N2C(=O)C3CC(C)=C(C)CC3C2=O)sc(C)c1C (stereo not drawn)	none
CCN(CC)c1ccc(C(=O)OCC(=O)N2CCN(c3ccccc3)CC2)cc1	JMJD2A Tudor inh 4.5µM
CCC(C)NC(=O)c1ccc2c(c1)S(=O)(=O)c1ccccc1C2=O (stereo not drawn)	G9a inh 20µM
CC1CCCN(S(=O)(=O)c2cccc3nonc23)C1 (stereo not drawn)	none
CC(/C=N/Nc1nnc(C)c(=O)[nH]1)=C\c1ccccc1	G9a inh 10µM, Sfp PPTase inh inconclusive
O=C(Nc1ccc2c(c1)OCCO2)c1ccc(S(=O)(=O)N2CCCCC2)cc1	none
O=C(NC1CCCC1)c1sc(=S)n2c1[nH]c(=O)c1ccccc12	G9a inh inconclusive, JMJD2A Tudor inh 89.1µM, BAZ2B inh inconclusive
Cc1cc(C)cc(Oc2nc(C(F)(F)F)nc3ccccc23)c1	none
Cc1ccccc1SCC(=O)OCC(=O)NCCNC(=O)COC(=O)CSc1ccccc1C	G9a inh 50.1µM (no result: Sfp PPTase inh)
COC(=O)C1CSc2[nH]c(=O)sc2C1c1ccccc1 (stereo not drawn)	HP1b binding inh inconclusive, G9a inh 56µM, Sfp PPTase inh 45µM
CN(C)CCCNC(=S)N(CCN(C)C)Cc1cc2cc3c(cc2[nH]c1=O)OCCO3	G9a inh inconclusive
CCOC(=O)c1c(-c2ccc(C)o2)csc1NC(=S)NC(=O)N(C)C	HP1b binding inh inconclusive, G9a inh inconclusive, JMJD2A Tudor inh inconclusive, Sfp PPTase inh 56µM, BAZ2B inh 45µM
CN1CCN(Cc2c(C#N)c3ccccc3n2C)CC1	none
O=C(Cn1cncn1)N/N=C/c1cc([N+](=O)[O-])ccc1O	JMJD2A Tudor inh 25µM, BAZ2B inh 22µM
Cc1ccc(NC(=O)COC(=O)c2sccc2C)cc1S(=O)(=O)N1CCOCC1	G9a inh 50.1µM
Cc1ccc(NC2=NCC(=O)N2C2CCCC2)cc1C	none
CC1CCCC(N2CCN(S(=O)(=O)c3ccccc3)CC2)C1 (stereo not drawn)	HP1b binding inh inconclusive, G9a inh 17.8µM, JMJD2A Tudor inh 3.98µM, Sfp PPTase inh inconclusive, BAZ2B inh inconclusive
O=[N+]([O-])c1cccnc1S(=O)(=O)c1ccccc1	G9a inh inconclusive
CCOC(=O)c1ccc(NC(=O)CC2OCCN(CC)C2=O)cc1 (stereo not drawn)	G9a inh inconclusive
CCN(CC)S(=O)(=O)c1cc(NC(=O)Cn2cnc3ccccc3c2=O)ccc1C	none
